# Reference: PubChem BioAssay (Tox21)
# Results filed as inconclusive are left out. The source made the active and inactive calls. Calls follow the shape of the dose curve; as a rule, active = well fitted curve in the direction sought with a large enough effect in the repeat runs; inconclusive = weak or mixed curves; inactive = no such curve, though single readings can be large; an effect the other way counts as inactive or inconclusive.
# Assay: qHTS RealTime-Glo MT Cell Viability Assay in HEK293 cells - 24 hour (AID 1224886); also: top concentration of the series differs between compounds; nearly all actives have a fitted effect of over 50% in size
# Settings: RealTime-Glo luminescence; series mostly up to 76.8 µM; activity change, negative = cytotoxicity: at the top concentration
# Outline: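 Viability tracked continuously by luminescence as live cells reduce a prosubstrate for NanoLuc; HEK293 cells preincubated 5 h, compound-treated at 37 C, and read at 0, 8, 16, 24, 32 and 40 h.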
# % is scaled to controls: 0 for no effect and ±100 for the full control effect.
row,Compound,"activity change, negative = cytotoxicity"
1,CN1CCC[C@@H]1Cc1c[nH]c2ccc(CCS(=O)(=O)c3ccccc3)cc12,-0.47% [at 35.3 µM] (inactive)
2,O=Cc1ccc(F)c(Br)c1,7.77% (inactive)
3,Cc1ncc(CO)c(CN)c1O,6.15% [at 35.3 µM] (inactive)
4,N#CSCC(=O)O,-1.56% [at 35.3 µM] (inactive)
5,CCCN(CCC)C(=O)C(CCC(=O)O)NC(=O)c1ccccc1 (centres undefined),5.85% [at 35.3 µM] (inactive)
6,CCN[C@H]1CN(CCCOC)S(=O)(=O)c2sc(S(N)(=O)=O)cc21,-2.46% [at 35.3 µM] (inactive)
7,Cc1ccc(C=O)s1,-2.87% (inactive)
8,COC(=O)C(C)O (centres undefined),5.15% (inactive)
9,CCOC(=O)NCCC[Si](OCC)(OCC)OCC,9.02% (inactive)
10,OCc1ccccc1O,-10.8% [at 35.3 µM] (inactive)
11,CCN(CC)C(=O)N(CC)CC,11% (inactive)
12,O=C1CCCc2ccccc21,19.6% (inactive)
13,FC(F)(F)C(F)(F)C(F)(F)C(F)(F)C(F)(F)C(F)(F)C(F)(F)C(F)(F)Br,1.91% [at 35.3 µM] (inactive)
14,Cn1cnc2c(F)c(Nc3ccc(Br)cc3Cl)c(C(=O)NOCCO)cc21,-2.15% [at 35.3 µM] (inactive)
15,CCCOc1ccc2c(c1)CC[C@@H]1[C@@H]2CC[C@]2(C)C(OC)CC[C@@H]12 (some centres undefined),6.51% [at 35.3 µM] (inactive)
16,CCN(CC)CC1CCCCN1CC(=O)N1c2ccccc2C(=O)Nc2cccnc21 (centres undefined),2.04% [at 35.3 µM] (inactive)
17,O=C(Cl)c1cccc([N+](=O)[O-])c1,3.45% (inactive)
18,CCCCCCC,-19% (inactive)
19,CCOC(=O)C1CC(=O)C(=C(O)C2CC2)C(=O)C1 (centres undefined),5.72% (inactive)
20,CC(=O)Nc1ccc(C)c(Cl)c1,-13.3% (inactive)
21,CCOc1ccc2nc(N)sc2c1,-2.07% (inactive)
22,CC(=O)OC(C)OC(C)=O,2.14% (inactive)
23,OC[C@H]1O[C@@H](O[C@H]2[C@H](O)[C@@H](O)[C@H](O)O[C@@H]2CO)[C@H](O)[C@@H](O)[C@H]1O,-0.466% (inactive)
24,CC(C)S,-1.01% (inactive)
25,Clc1cccc(-c2cc(Cl)cc(Cl)c2)c1,-15.5% (inactive)
26,CCC1(C)NC(=O)NC1=O (centres undefined),0.209% (inactive)
27,CCN(CC)CCNC(=O)COc1ccc(Cl)cc1,0.973% [at 35.3 µM] (inactive)
28,CN(C)Cc1ccccc1,2.75% (inactive)
29,COc1ccc(S(=O)(=O)Nc2nnc(CC(C)C)s2)cc1,8.53% [at 35.3 µM] (inactive)
30,O=c1[nH]cnc2c1ncn2[C@@H]1O[C@H](CO)[C@@H](O)[C@H]1O,7.75% [at 35.3 µM] (inactive)

# Assay: qHTS RealTime-Glo MT Cell Viability Assay in HEK293 cells - 8 hour (AID 1224887); also: top concentration of the series differs between compounds; nearly all actives have a fitted effect of over 50% in size
# Settings: RealTime-Glo luminescence; series mostly up to 76.8 µM; activity change, negative = cytotoxicity: at the top concentration
# Outline: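 HEK293 + NanoLuc + prosubstrate, 600 cells/well; 5 h, 37 C/5% CO2; compound 23 nL in DMSO by pintool; 37 C; luminescence read at 0, 8, 16, 24, 32 and 40 h time points.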
row,Compound,"activity change, negative = cytotoxicity"
1,CN1CCC[C@@H]1Cc1c[nH]c2ccc(CCS(=O)(=O)c3ccccc3)cc12,3.79% [at 35.3 µM] (inactive)
2,O=Cc1ccc(F)c(Br)c1,12.5% (inactive)
3,Cc1ncc(CO)c(CN)c1O,5.15% [at 35.3 µM] (inactive)
4,N#CSCC(=O)O,5.95% [at 35.3 µM] (inactive)
5,CCCN(CCC)C(=O)C(CCC(=O)O)NC(=O)c1ccccc1 (centres undefined),5.43% [at 35.3 µM] (inactive)
6,CCN[C@H]1CN(CCCOC)S(=O)(=O)c2sc(S(N)(=O)=O)cc21,-2.36% [at 35.3 µM] (inactive)
7,Cc1ccc(C=O)s1,-7.18% (inactive)
8,COC(=O)C(C)O (centres undefined),-0.924% (inactive)
9,CCOC(=O)NCCC[Si](OCC)(OCC)OCC,0.271% (inactive)
10,OCc1ccccc1O,-13.5% [at 35.3 µM] (inactive)
11,O=C(C(Cl)Cl)N1CCOC12CCCCC2,16% (inactive)
12,CCN(CC)C(=O)N(CC)CC,7.73% (inactive)
13,O=C1CCCc2ccccc21,6.36% (inactive)
14,CC(=O)O[C@H]1CC[C@@]2(C)C(=CC[C@@H]3[C@@H]2CC[C@]2(C)C(C(C)=O)=CC[C@@H]32)C1,-9.7% [at 35.3 µM] (inactive)
15,FC(F)(F)C(F)(F)C(F)(F)C(F)(F)C(F)(F)C(F)(F)C(F)(F)C(F)(F)Br,9.76% [at 35.3 µM] (inactive)
16,Cn1cnc2c(F)c(Nc3ccc(Br)cc3Cl)c(C(=O)NOCCO)cc21,-1.54% [at 35.3 µM] (inactive)
17,ClC(Cl)Cl,-0.0373% (inactive)
18,CCCOc1ccc2c(c1)CC[C@@H]1[C@@H]2CC[C@]2(C)C(OC)CC[C@@H]12 (some centres undefined),10.7% [at 35.3 µM] (inactive)
19,CCN(CC)CC1CCCCN1CC(=O)N1c2ccccc2C(=O)Nc2cccnc21 (centres undefined),2.46% [at 35.3 µM] (inactive)

row,Compound,"activity change, negative = cytotoxicity"
1,O=C(Cl)c1cccc([N+](=O)[O-])c1,4.46% (inactive)
2,Cc1cc(NS(=O)(=O)c2ccc(N)cc2)nc(C)n1,-0.352% [at 35.3 µM] (inactive)
3,CCCCCCC,-12.1% (inactive)
4,CCOC(=O)C1CC(=O)C(=C(O)C2CC2)C(=O)C1 (centres undefined),11.3% (inactive)
5,CC(=O)Nc1ccc(C)c(Cl)c1,-14.8% (inactive)
6,CCCCCCCCc1ccc(S(=O)(=O)O)cc1,-4% (inactive)
7,CCOC(=O)C(Br)c1ccccc1 (centres undefined),5.14% (inactive)
8,CCOc1ccc2nc(N)sc2c1,1.52% (inactive)
9,CCCC(CCC)(C(=O)OCC)C(=O)OCC,3.23% [at 35.3 µM] (inactive)
10,CCC/C=C/CO,1.76% (inactive)
11,CC(=O)OC(C)OC(C)=O,3.57% (inactive)
12,OC[C@H]1O[C@@H](O[C@H]2[C@H](O)[C@@H](O)[C@H](O)O[C@@H]2CO)[C@H](O)[C@@H](O)[C@H]1O,-1.04% (inactive)
13,CC(C)S,4.72% (inactive)
14,Clc1cccc(-c2cc(Cl)cc(Cl)c2)c1,-20.8% (inactive)
15,CCC1(C)NC(=O)NC1=O (centres undefined),0.502% (inactive)
16,CCN(CC)CCNC(=O)COc1ccc(Cl)cc1,1.41% [at 35.3 µM] (inactive)
17,CN(C)Cc1ccccc1,-1.8% (inactive)
18,COc1ccc(S(=O)(=O)Nc2nnc(CC(C)C)s2)cc1,11.7% [at 35.3 µM] (inactive)
19,O=c1[nH]cnc2c1ncn2[C@@H]1O[C@H](CO)[C@@H](O)[C@H]1O,3.56% [at 35.3 µM] (inactive)

# Assay: A CellTox Green Cytotoxicity Assay to monitor cytotoxicity in HEK293 cells - 16 hour (AID 1224888); also: nearly all actives have a fitted effect of over 35% in size; also: potency is read from the fitted curve at half-maximal effect
# Settings: CellTox Green fluorescence; series mostly up to 76.8 µM; activity change: at the top concentration
# Outline: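 Tox21 screen in HEK293: membrane-impermeant cyanine dye fluoresces on binding dead-cell DNA; compound pinned 5 h post-seeding, plates held at 37 C, signal read repeatedly through 40 h.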
Compound,activity change,Potency
CN1CCC[C@@H]1Cc1c[nH]c2ccc(CCS(=O)(=O)c3ccccc3)cc12,"2.1% [at 35.3 µM, hits give high values] (inactive)",
O=Cc1ccc(F)c(Br)c1,8.09% (inactive),
Cc1ncc(CO)c(CN)c1O,"-15.4% [at 35.3 µM, hits give high values] (inactive)",
N#CSCC(=O)O,"-0.904% [at 35.3 µM, hits give high values] (inactive)",
CCCN(CCC)C(=O)C(CCC(=O)O)NC(=O)c1ccccc1 (centres undefined),"-11.4% [at 35.3 µM, hits give high values] (inactive)",
CCN[C@H]1CN(CCCOC)S(=O)(=O)c2sc(S(N)(=O)=O)cc21,"2.32% [at 35.3 µM, hits give high values] (inactive)",
Cc1ccc(C=O)s1,,38.9 µM (active)
COC(=O)C(C)O (centres undefined),-11.7% (inactive),
O=C(C(Cl)Cl)N1CCOC12CCCCC2,-1.92% (inactive),
CCN(CC)C(=O)N(CC)CC,18.6% (inactive),
O=C1CCCc2ccccc21,-7.47% (inactive),
COc1ccccc1N1CCN(CCCNc2cc(=O)n(C)c(=O)n2C)CC1,"1.55% [at 35.3 µM, hits give high values] (inactive)",
CC(=O)O[C@H]1CC[C@@]2(C)C(=CC[C@@H]3[C@@H]2CC[C@]2(C)C(C(C)=O)=CC[C@@H]32)C1,"3.3% [at 35.3 µM, hits give high values] (inactive)",
FC(F)(F)C(F)(F)C(F)(F)C(F)(F)C(F)(F)C(F)(F)C(F)(F)C(F)(F)Br,"-5.47% [at 35.3 µM, hits give high values] (inactive)",
ClC(Cl)Cl,-3% (inactive),
CCCOc1ccc2c(c1)CC[C@@H]1[C@@H]2CC[C@]2(C)C(OC)CC[C@@H]12 (some centres undefined),"2.24% [at 35.3 µM, hits give high values] (inactive)",

Compound,activity change,Potency
CCN(CC)CC1CCCCN1CC(=O)N1c2ccccc2C(=O)Nc2cccnc21 (centres undefined),"25.8% [at 35.3 µM, hits give high values] (inactive)",
O=C(Cl)c1cccc([N+](=O)[O-])c1,-0.255% (inactive),
CCCCCCC,18% (inactive),
CCOC(=O)C(Br)c1ccccc1 (centres undefined),-7.74% (inactive),
CCOc1ccc2nc(N)sc2c1,1.33% (inactive),
CCCC(CCC)(C(=O)OCC)C(=O)OCC,"-2.84% [at 35.3 µM, hits give high values] (inactive)",
CCC/C=C/CO,-5.7% (inactive),
CC(=O)OC(C)OC(C)=O,-1.95% (inactive),
OC[C@H]1O[C@@H](O[C@H]2[C@H](O)[C@@H](O)[C@H](O)O[C@@H]2CO)[C@H](O)[C@@H](O)[C@H]1O,-19.1% (inactive),
CC(C)S,-1.12% (inactive),
CCC1(C)NC(=O)NC1=O (centres undefined),0.494% (inactive),
CCN(CC)CCNC(=O)COc1ccc(Cl)cc1,"-13.7% [at 35.3 µM, hits give high values] (inactive)",
CN(C)Cc1ccccc1,-3.53% (inactive),
COc1ccc(S(=O)(=O)Nc2nnc(CC(C)C)s2)cc1,"-16.4% [at 35.3 µM, hits give high values] (inactive)",
O=c1[nH]cnc2c1ncn2[C@@H]1O[C@H](CO)[C@@H](O)[C@H]1O,"0% [at 35.3 µM, hits give high values] (inactive)",
